# Compound activity: PubChem BioAssay, National Center for Advancing Translational Sciences (NCATS)
# ELG1 genotox: inducers of genotoxicity in HEK293T ELG1-luciferase cells | HEK293T ELG1-luciferase reporter, luminescence, 16 h | Potency, µM (highest dose often 46 µM), for inactives: top-dose activity change, positive = activation, usual class: activators | 1.3% of 330,000 active; also: % of control where 0% means no effect; nearly all actives have a fitted effect of over 60% in size
#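 Cells (2,000/well) expressing the ELG1-luciferase fusion are dosed by pin tool and kept 16 hr at 37 °C, 5% CO2. Signal comes from ONE-Glo luciferase reagent after 30 min at room temperature.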
# Rab9 prom act: activates the Rab9 promoter. AID 485297. Huh7 Rab9 promoter-luciferase reporter, luminescence, 24 h. 2.8% of 320,000 active. Potency, µM (top dose mostly 9.22 µM), for inactives: top-dose activation, negative = inhibition, most hits filed as activators; also: % of control where 0% means no effect; nearly all actives have a fitted effect of over 60% in size
#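 Cell-based reporter: Huh7 stable for Rab9 promoter-driven luciferase, plated in reduced-serum medium with 10% FBS at 1500 cells/well, compound-treated 24 h at 37 °C, luminescence read after 10 min reagent.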
# NPC1 promoter act: activators of NPC1 promoter. AID 485313. Potency, µM (series often up to 9.22 µM), inactives show at the highest dose activation, most hits filed as activators. 2.4% of 320,000 active. Huh7 NPC1 promoter luciferase reporter, 24 h; also: % of control where 0% means no effect; nearly all actives have a fitted effect of over 60% in size
#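 Huh7 reporter cells (NPC1 promoter driving luciferase) are dosed with compound for 24 h at 37 °C, 5% CO2; luciferase detection reagent is then added and luminescence measured after 10 min at ambient temperature.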
# FLuc counter: counter-screen for miR-21 project: firefly luciferase inhibitors or activators; P08659; 6.9% of 360,000 active; Potency, µM (doses to about 57.5 µM), for the others: top-dose activity change, negative = inhibition, actives largely listed as inhibitors; purified FLuc, Km substrates, luminescence inhibition;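 also: plate controls were vehicle for no effect and reference inhibitor for full effect; nearly all actives have a fitted effect of over 55% in size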
# Target sequence (P08659 whole entry, looked up): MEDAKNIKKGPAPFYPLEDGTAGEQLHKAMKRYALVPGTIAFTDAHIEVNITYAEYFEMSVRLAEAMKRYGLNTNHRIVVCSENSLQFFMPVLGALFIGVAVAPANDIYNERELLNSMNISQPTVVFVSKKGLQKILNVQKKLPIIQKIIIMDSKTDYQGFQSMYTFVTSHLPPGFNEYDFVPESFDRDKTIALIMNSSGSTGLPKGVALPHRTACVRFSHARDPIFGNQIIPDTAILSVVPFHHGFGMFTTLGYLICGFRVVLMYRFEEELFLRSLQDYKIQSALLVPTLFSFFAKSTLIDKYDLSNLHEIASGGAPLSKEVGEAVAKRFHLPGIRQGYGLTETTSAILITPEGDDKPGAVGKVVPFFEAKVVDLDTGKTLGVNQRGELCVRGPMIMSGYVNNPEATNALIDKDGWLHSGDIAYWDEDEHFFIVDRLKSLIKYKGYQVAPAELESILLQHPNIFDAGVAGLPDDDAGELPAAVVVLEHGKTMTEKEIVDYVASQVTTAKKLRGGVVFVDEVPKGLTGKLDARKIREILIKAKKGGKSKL
#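 Biochemical qHTS of compounds, final roughly 60 µM downward over six points, against 10 nM purified firefly luciferase using Km concentrations of substrates (10 uM D-luciferin, 10 uM ATP) in Tris acetate pH 7.5 buffer; luminescence output.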
# SMN2 splice up: SMN2 splice variant enhancement; Potency, µM (highest dose often 46.1 µM), without a hit: top-dose activity change, positive = activation, usual class: activators; 2.8% of 210,000 active; HEK293 SMN2-luciferase splicing reporter, luminescence, 30-36 h; AID 1458; also: % of control where 0% means no effect; nearly all actives have a fitted effect of over 55% in size
#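 qHTS luciferase splicing reporter: luminescence rises when SMN2 exon 7 is included in transfected HEK293 cells. Compound exposure lasted 30-36 h at 37C, with 4.5 mM final sodium butyrate as control, followed by a ONE-Glo read.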
# KinaseGlo FLuc: counter-screen: inhibitors of Kinase-Glo firefly luciferase. Q27757. Kinase-Glo luciferase, ATP luminescence, 8 min. Potency, µM (titrated, usually from 38.3 µM), for the others: at the highest dose activity change, negative = inhibition, usual class: inhibitors. 0.28% of 200,000 active; also: % is scaled to controls: 0 for no effect and ±100 for the full control effect; nearly all actives have a fitted effect of over 60% in size
#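 Inhibition of Kinase-Glo luciferase light generation was assessed at 10 uM ATP in pH 7.2 imidazole buffer, with luminescence measured after eight minutes at ambient temperature.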
# Active calls of the source: *; ? = inconclusive; nt = no result given; [ ] = dose if it differs, or a comment. Compounds with a hit are over-represented: about 7.3% of the library has one in this group of screens. Calls follow the shape of the dose curve; as a rule, active = well fitted curve in the direction sought with a large enough effect; inconclusive = small, poorly fitted or top-dose-only effect, or another doubt; inactive = no such curve, though single readings can be large; an effect the other way counts as inactive or inconclusive. Potency is read from the fitted curve at half-maximal effect.
SMILES,ELG1 genotox,Rab9 prom act,NPC1 promoter act,FLuc counter,SMN2 splice up,KinaseGlo FLuc
COc1ccc(NC(=O)c2cccc(N3C(=O)c4cccc([N+](=O)[O-])c4C3=O)c2)cc1,12%,13%,-3%,8.5µM*,nt,nt
Oc1cccc(/C=N/N2CCCCC2)c1O,?,-16%,-3%,9.5µM*,nt,nt
Cc1cc(C)cc(NC(=O)C(=O)NCCCN2CCCC2=O)c1,13µM*,?,?,?,nt,nt
Cc1ccccc1CNC(=O)C(=O)NCC(c1ccc2c(c1)OCO2)N1CCOCC1 (configuration not stated),nt,nt,nt,2%,nt,nt
CCCc1cc(=O)oc2c3c(ccc12)OCN(Cc1ccc(OC)cc1)C3,nt,nt,nt,2%,nt,nt
CNC(=O)CSc1nc(N)c2c3c(sc2n1)CCC3,?,1%,-1%,?,-13%,-6%
CCn1c2ccccc2c2nnc(N3CCN(c4ccc(OC)cc4)CC3)nc21,nt,nt,nt,5%,nt,nt
COc1ccccc1Cn1c(C(C)C)nc2ccccc21,-11%,-8%,-3%,2%,nt,nt
O=C(CCc1nc2ccccc2c(=O)[nH]1)Nc1nnc(SCc2ccccc2F)s1,?,?,29%,19µM*,nt,nt
CCC(CC)C(=O)Nc1nc(-c2ccc3c(c2)CCN3C(=O)C2CC2)c(C)s1,-28%,-3%,-2%,3%,-30%,-1%
COc1ccc(-c2cc(=Nc3ccc(C)cc3)c3ccccc3o2)cc1,-9%,-33%,-7%,0%,-20%,3%
CCN(CC)c1ccc(NC(=O)CN2C(=O)c3cccnc3Oc3ccccc32)c(C)c1,nt,nt,nt,-8%,nt,nt
CC(C)C(=O)Nc1cccc(-c2cnc3ccccc3n2)c1,?,?,?,15µM*,-7%,7%
COc1ccc(NC(=O)Cn2c(=O)oc3cc(S(=O)(=O)N4CCC(C)CC4)ccc32)c(OC)c1,nt,nt,nt,?,-15%,nt
O=C1c2ccccc2CN1CCNC(=S)NC1CCCCC1,18%,7%,13%,-5%,nt,nt
Cc1cnc(NC(=O)CCNC(=O)c2ccccc2Cl)s1,0%,-4%,0%,-1%,-18%,-2%
COC(=O)c1c(-c2ccc(Cl)cc2)noc1N1CCN(c2cccc(C(F)(F)F)c2)CC1,nt,nt,nt,-3%,nt,nt
CCOC(=O)CC(=O)COc1nc2cc3c(nc2o1)CCCC3,?,18%,-3%,13µM*,nt,nt
COc1cc(/C=N/Nc2ccccn2)ccc1O,9.2µM*,?,4%,6µM*,nt,nt
CCOC(=O)c1ccc(NC(=O)CCn2c(=O)c3cccn3c3ccccc32)cc1,nt,nt,nt,-5%,nt,nt
CCc1ccccc1NC(=O)c1sc(-n2nc(C)c(Cc3ccccc3)c2C)nc1C,nt,nt,nt,-3%,nt,nt
Cc1ccc(NC(=S)NC(=O)c2ccccc2)cc1NC(=S)NC(=O)c1ccccc1,?,1.8µM*,?,-17%,nt,nt
Cc1ccc(NC(=O)NCCN2C(=O)C3C4C=CC(C4)C3C2=O)cc1 (configuration not stated),7.3µM*,1.6µM*,2.5µM*,17µM*,11µM*,1%
Cc1ccc(NC(=O)CCn2c(=S)oc3ccccc32)cc1,10%,-1%,-3%,0%,9%,6%
CCCn1c2ccccc2c2cnn(CC(=O)NCc3ccc(OC)cc3)c(=O)c21,nt,nt,nt,2%,nt,nt
SMILES,ELG1 genotox,Rab9 prom act,NPC1 promoter act,FLuc counter,SMN2 splice up,KinaseGlo FLuc
CCOC(=O)Cn1c(=O)oc2cc(S(=O)(=O)N3CCN(c4ccc(F)cc4)CC3)ccc21,nt,nt,nt,2%,28%,nt
O=C(N/N=C/c1c[nH]c2ccccc12)c1cc(-c2ccccc2)n[nH]1,-4%,0%,-1%,12µM*,2%,-2%
Cn1cc(/C=C2/SC(=O)N(c3ccccc3)C2=O)c2ccccc21,3%,6.3µM*,?,6µM*,13%,1%
CN(CC(=O)Nc1ccc(Cl)c(C(F)(F)F)c1)C(=O)c1cn2ccccc2n1,23µM*,-1%,-5%,?,nt,nt
Oc1ccccc1C=Nc1ccccc1-c1nc2ccccc2[nH]1,?,?,?,?,32µM*,-1%
COc1ncccc1-c1nnn(-c2ccccc2)n1,8.2µM*,0.71µM*,1.8µM*,3.4µM*,nt,nt
O=C(Nc1ccc2c(c1)OCO2)c1cnc2n(c1=O)CCS2,?,3.2µM*,?,?,13µM*,-12%
CCOc1ccc(-c2cc(C(=O)N3CCN(S(=O)(=O)c4cc(Cl)ccc4OC)CC3)[nH]n2)cc1,nt,nt,nt,-19%,nt,nt
COc1ccccc1NC(=O)Cn1nnc(C(=O)Nc2ccccc2)c1N,-8%,-4%,2%,-3%,-18%,2%
NC(=O)c1c(NC(=O)c2ccccc2)sc2c1CCC2,5.8µM*,3.2µM*,2µM*,4.8µM*,nt,nt
Cc1cc(C(=O)OCC(=O)c2ccccc2)c2ccccc2n1,3%,-3%,-6%,?,nt,nt
COc1cccc(C(=O)Nc2nnc(C(C)C)s2)c1,3.7µM*,1µM*,3.5µM*,3.4µM*,2.5µM*,-6%
CC(=O)Nc1cccc(-c2csc(Nc3ccc(C)cn3)n2)c1,1.8µM*,0.89µM*,1µM*,0.43µM*,2.2µM*,-1%
Cc1ccccc1CNCc1c(C(=O)O)c(C)n(Cc2ccc(F)cc2Cl)c1C,nt,nt,nt,0%,8%,nt
CCCN1Cc2cccc(C(=O)Nc3ccc(C)cc3)c2C1=O,-7%,-1%,-3%,-15%,-4%,-1%
CCOc1ccc(/C=C2\SC(=S)N(CCC(=O)Nc3ccc(C(=O)O)cc3)C2=O)cc1,13%,-8%,3%,2.7µM*,nt,nt
COC(=O)C1=C(C(=O)OC)[C@@H]2Nc3ccccc3[C@@]23C[C@@H](C(=O)OC)N(S(=O)(=O)c2c(C)noc2C)C3=N1,nt,nt,nt,nt,1%[9.22 µM],-7%[7.66 µM]
CC(=O)NCCC(=O)Nc1nc2ccc(Oc3ccccc3)cc2s1,3.7µM*,0.89µM*,1.4µM*,6.7µM*,nt,nt
O=C(/C=C/c1cccs1)N1CCc2ccccc21,1.8µM*,4µM*,4µM*,0.48µM*,2.8µM*,?
